Assay [1] is described as follows: NCI Yeast Anticancer Drug Screen. Data for the rad50 strain (AID 155).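 Note: 0% = growth of vehicle-only cultures of the same strain.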 As to conditions: S. cerevisiae rad50 strain growth inhibition, active compounds read high. The procedure, abridged: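 Relative growth inhibition (compound vs vehicle) was measured in yeast with a defined repair-gene alteration.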
The nature of assay [2]: NCI Yeast Anticancer Drug Screen. Data for the mec2-1 strain (AID 157). As to conditions: S. cerevisiae mec2-1 strain, active compounds read high. The method in brief: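 Cells of the genetically defined mec2-1 yeast strain are incubated with test compound. Inhibition of growth is calculated against vehicle-treated controls.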
The nature of assay [3]: NCI Yeast Anticancer Drug Screen. Data for the sgs1 mgt1 strain (AID 161).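 Note: 0% = growth of cultures given vehicle only.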 As to conditions: S. cerevisiae sgs1 mgt1 strain, active compounds read high. The method in brief: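 Read-out: growth inhibition vs vehicle controls. Cells: mutant yeast strain deficient in DNA damage repair.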
Assay [4] in a line: NCI Yeast Anticancer Drug Screen. Data for the cln2 rad14 strain (AID 165).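 Note: 0% = growth equal to vehicle treated cultures.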 As to conditions: S. cerevisiae cln2 rad14 strain, active compounds read high. The procedure, abridged: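 The screen exposed genetically defined yeast (cln2 rad14) to test compounds and scored growth inhibition relative to vehicle-treated controls.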
Assay [5] can be described thus: NCI Yeast Anticancer Drug Screen. Data for the bub3 strain (AID 167). As to conditions: S. cerevisiae bub3 mutant strain, active compounds read high. The method in brief: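 Screening used yeast with an engineered genetic alteration affecting cell cycle control. Compound-exposed cultures were compared with vehicle cultures, and reduced growth was taken as inhibition.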
Assay [6] is described as follows: NCI Yeast Anticancer Drug Screen. Data for the mlh1 rad18 strain (AID 175). As to conditions: S. cerevisiae mlh1 rad18 strain growth inhibition, active compounds read high. The procedure, abridged: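 Compound-treated yeast growth, normalised to vehicle controls. Strain bears defined DNA repair mutations.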
Where [7] appears, read: at 5.0 µM (retest, dose inferred, filed as 0.5).
Where [8] appears, read: at 50.0 µM (retest, dose inferred, filed as 5.0).

Each structure is given as a SMILES string. The panel holds about 79,000 compounds, 15% with a hit somewhere; the sample as a whole holds those more often. Values without a mark were called inactive. Calls of active or inactive are those of the source. Cut-off read from the data, not from the text of the source: active = growth inhibition above about 70%; inactive = the rest.

Regarding `CCCCCCCCCCCCNC(=O)C[n+]1cccc(C(=O)N(C)C)c1`, the growth inhibition in assay [1] (setting [7]) was -5%; in assay [1] (setting [8]) it was 33%; in assay [1] (at 50.0 µM) it was 68.3%; in assay [2] (setting [7]), -24%; in assay [2] (setting [8]), -13%; in assay [2] (at 50.0 µM) it was 58%. The growth inhibition in assay [3] (setting [7]) is -17%; in assay [3] (setting [8]), 46%; in assay [3] (at 50.0 µM), 91.4% (active); in assay [4] (setting [7]), -15%; in assay [4] (setting [8]), 13%; in assay [4] (at 50.0 µM), 24.6%. In addition, the growth inhibition in assay [5] (setting [7]) was -9%; in assay [5] (setting [8]), 21%; in assay [5] (at 50.0 µM), 3.35%; in assay [6] (setting [7]), 7%; in assay [6] (setting [8]), 44%; in assay [6] (at 50.0 µM) it was 53.4%.
Take `NC(=S)C(=Nc1ccccc1F)Nc1ccccc1F`: the growth inhibition was 2% in assay [1] (setting [7]); 85% (active) in assay [1] (setting [8]); 8.4% in assay [1] (at 50.0 µM); -8% in assay [2] (setting [7]); 31% in assay [2] (setting [8]); -9.55% in assay [2] (at 50.0 µM). Moreover, the growth inhibition in assay [3] (setting [7]) was -10%; in assay [3] (setting [8]), 70% (active); in assay [3] (at 50.0 µM), 61.6%; in assay [4] (setting [7]), -6%; in assay [4] (setting [8]), 35%; in assay [4] (at 50.0 µM), 5.55%. Besides, the growth inhibition was -1% in assay [5] (setting [7]); 81% (active) in assay [5] (setting [8]); 32.9% in assay [5] (at 50.0 µM); 20% in assay [6] (setting [7]); 87% (active) in assay [6] (setting [8]); 66.2% in assay [6] (at 50.0 µM).
As to `CC12CCCCC1CCC(Br)C2=O` (stereo unspecified), the growth inhibition in assay [1] (setting [7]) is -115%; in assay [1] (setting [8]), -2%; in assay [1] (at 50.0 µM) it was 59%; in assay [2] (setting [7]), -40%; in assay [2] (setting [8]), -18%; in assay [2] (at 50.0 µM) it was 41.5%. Also, the growth inhibition is -51% in assay [3] (setting [7]); 22% in assay [3] (setting [8]); 70.2% (active) in assay [3] (at 50.0 µM); -50% in assay [4] (setting [7]); -35% in assay [4] (setting [8]); -17.7% in assay [4] (at 50.0 µM). The growth inhibition was -57% in assay [5] (setting [7]); -34% in assay [5] (setting [8]); 13.1% in assay [5] (at 50.0 µM); -128% in assay [6] (setting [7]); -55% in assay [6] (setting [8]); 61.6% in assay [6] (at 50.0 µM).
`O=c1nc(N2CCCC2)nc(N2CCCC2)s1`: the growth inhibition in assay [1] (setting [7]) was -16%; in assay [1] (setting [8]) it was -8%; in assay [1] (at 50.0 µM), -11.4%; in assay [2] (setting [7]) it was 4%; in assay [2] (setting [8]) it was -14%; in assay [2] (at 50.0 µM) it was 0.8%. Besides, the growth inhibition is -1% in assay [3] (setting [7]); -11% in assay [3] (setting [8]); -9.25% in assay [3] (at 50.0 µM); 14% in assay [4] (setting [7]); -5% in assay [4] (setting [8]); -38.6% in assay [4] (at 50.0 µM). Also, the growth inhibition is -7% in assay [5] (setting [7]); -10% in assay [5] (setting [8]); -4.15% in assay [5] (at 50.0 µM); 14% in assay [6] (setting [7]); -1% in assay [6] (setting [8]); 7.45% in assay [6] (at 50.0 µM).
Regarding `CN(O)C(=S)c1ccccc1`, the growth inhibition is 50% in assay [1] (setting [7]); 87% (active) in assay [1] (setting [8]); 91.7% (active) in assay [1] (at 50.0 µM); 43% in assay [2] (setting [7]); 73% (active) in assay [2] (setting [8]); 93.3% (active) in assay [2] (at 50.0 µM). The growth inhibition is 55% in assay [3] (setting [7]); 99% (active) in assay [3] (setting [8]); 92.5% (active) in assay [3] (at 50.0 µM); 41% in assay [4] (setting [7]); 99% (active) in assay [4] (setting [8]); 89.6% (active) in assay [4] (at 50.0 µM). The growth inhibition in assay [5] (setting [7]) is 95% (active); in assay [5] (setting [8]) it was 99% (active); in assay [5] (at 50.0 µM), 91.8% (active); in assay [6] (setting [7]), 36%; in assay [6] (setting [8]), 67%; in assay [6] (at 50.0 µM), 86.7% (active).
Regarding `COc1ccc(C23OCCN2C(=O)c2ccccc23)cc1` (stereo unspecified), the growth inhibition in assay [1] (setting [7]) is 4%; in assay [1] (setting [8]) it was -3%; in assay [1] (at 50.0 µM), 97% (active); in assay [2] (setting [7]), -15%; in assay [2] (setting [8]), -6%; in assay [2] (at 50.0 µM), 97.1% (active). The growth inhibition was -4% in assay [3] (setting [7]); 2% in assay [3] (setting [8]); 97.5% (active) in assay [3] (at 50.0 µM); -4% in assay [4] (setting [7]); -2% in assay [4] (setting [8]); 92.7% (active) in assay [4] (at 50.0 µM). In addition, the growth inhibition was -31% in assay [5] (setting [7]); -2% in assay [5] (setting [8]); 96.3% (active) in assay [5] (at 50.0 µM); -10% in assay [6] (setting [7]); -2% in assay [6] (setting [8]); 97.9% (active) in assay [6] (at 50.0 µM).
For the compound `O=C(O)CC(NC(=O)CP(=O)(O)O)C(=O)O.[NH-]C1CCCCC1[NH-].[Pt+2]` (stereo unspecified), the growth inhibition is 30% in assay [1] (setting [7]); 24% in assay [1] (setting [8]); -2.95% in assay [1] (at 50.0 µM); 2% in assay [2] (setting [7]); 3% in assay [2] (setting [8]); -27.1% in assay [2] (at 50.0 µM). Besides, the growth inhibition in assay [3] (setting [7]) is 26%; in assay [3] (setting [8]) it was 11%; in assay [3] (at 50.0 µM) it was -27.9%; in assay [4] (setting [7]), 22%; in assay [4] (setting [8]) it was 16%; in assay [4] (at 50.0 µM), 20.8%. Further, the growth inhibition in assay [5] (setting [7]) is 18%; in assay [5] (setting [8]) it was 23%; in assay [5] (at 50.0 µM), -12.2%; in assay [6] (setting [7]), 18%; in assay [6] (setting [8]), 2%; in assay [6] (at 50.0 µM) it was -23.1%.

The values are drawn from PubChem BioAssay (NCI).
